# Experimental data taken from PubChem BioAssay (Tox21).
# “And” between values parts separate entries of the source, which are not always exact repeats. Equal entries are not always repeated. Results filed as inconclusive are left out. Where a call stands in place of a potency, no number is given. A number with no mark means an inactive call. The source made the active and inactive calls. The call rests on the fitted dose curve; in most records, active means well fitted cell-killing curve with a large enough effect in the repeat runs; inconclusive means weak or mixed curves, or effect the other way; inactive means no such curve, though single readings can be large or run the other way.
# Assay: qHTS assay for identifying genotoxic compounds that show differential cytotoxicity against isogenic chicken DT40 cell lines with known DNA damage response pathways - wild type cell line (AID 743012); further: nearly all actives have a fitted effect of over 60% in size
# Settings: DT40 wild type chicken cells viability, CellTiter-Glo, 40 h; series mostly up to 68.4 µM
# Description: U.S. Tox21 Program National Center for Advancing Translational Sciences [NCATS] NIH Chemical Genomics Center [NCGC] U.S. Environmental Protection Agency [EPA] National Institutes of Environmental Health Sciences [NIEHS] National Toxicology Program [NTP] U.S. Food and Drug Administration [FDA] Tox21 Assay Overview: DNA repair pathways play a critical role in cellular homeostasis by repairing DNA damage induced by endogenous processes and xenobiotics. Isogenic chicken DT40 cell lines deficient in different DNA repair pathways can be used to identify genotoxic compounds and aid in characterizing the nature of the DNA damage induced. Two DNA repair-deficient cell lines with disrupted genes, Rad54/Ku70 or Rev3, were used to screen the Tox21 10K compound library. Possible genotoxicity was based on the presence of a significant increase in cytotoxicity in one or more of the DNA repair-deficient cell lines compared to that observed in the parental DNA repair-proficient cell line. CellTiter Glo viability assay (Promega, Madison, WI) was used to measure cell viability in these cells after compound treatment. This assay includes the data from the wild type cell line.
# Tox21 Assay Protocol Summary: 300 DT40 wild type cells in 5 uL/well were dispensed into white, solid-bottom 1536-well plates using a Multidrop Combi (ThermoFisher Scientific, Waltham, MA) dispenser. After the assay plates were incubated at 37 C/5% CO2 for approximately 0.5 hour, 23 nL of compounds dissolved in DMSO, positive controls or DMSO only was transferred into the assay plate by a pintool work station (Kalypsys, San Diego, CA). The assay plates were incubated at 37 C/5% CO2 for 40 hours. After 5 uL per well of CellTiter-Glo reagent was added into each well of the assay plates, the plates were incubated for 30 min at room temperature and the luminescence intensity of the plates was measured using a ViewLux (PerkinElmer, Shelton, CT) plate reader.
# Potency means the concentration at half of the fitted maximal effect.
Compound,Potency,"activity change, negative = cytotoxicity"
CCOC(=O)NCCOc1ccc(Oc2ccccc2)cc1,61.1 µM (active),
O=P(O)(OCc1ccccc1)OCc1ccccc1,inactive,
CCN(CC)c1ccc2c(-c3ccccc3C(=O)O)c3ccc(=[N+](CC)CC)cc-3oc2c1,12.2 µM (active),
CCn1cc(C(=O)O)c(=O)c2cnc(N3CCNCC3)nc21,inactive,
CC/C=C\CCOC(=O)CC,inactive,
CC(C)=CCC/C(C)=C/CC/C(C)=C/CO,34.4 µM (active),
CC(=O)NO,inactive,
C#C[C@]1(O)CC[C@H]2[C@@H]3CCc4cc(OC5CCCC5)ccc4[C@H]3CC[C@@]21C,1.68 µM (active),
COc1cc(C(=O)OCCCN2CCCN(CCCOC(=O)c3cc(OC)c(OC)c(OC)c3)CC2)cc(OC)c1OC,8.41 µM (active),
CC(CC=O)c1ccccc1 (stereo not given),inactive,
Nc1ncn([C@H]2C[C@H](O)[C@@H](CO)O2)c(=O)n1,0.106 µM (active),
CC(=O)c1ccc2c(c1)N(CCCN(C)C)c1ccccc1S2,12.7 µM (active),
C=CC(=O)OCCOCCOC(=O)C=C,9.73 µM (active),
O=C(Cl)c1cc(C(=O)Cl)cc(C(=O)Cl)c1,19.3 µM (active),
Cc1cc(C(=O)O)ccc1[N+](=O)[O-],inactive,
CCCCC,inactive,
CC(CSC(=O)c1ccccc1)C(=O)N1C[C@@H](Sc2ccccc2)C[C@H]1C(=O)O (stereo not given in full),inactive,
C=C1[C@H]2CC[C@@H]3[C@H]2C(C)(C)CCC[C@]13C,inactive,
CCO[C@H](Cc1ccc(OCCc2ccc(OS(C)(=O)=O)cc2)cc1)C(=O)O,inactive,
CCC(=O)O[C@]1(C(=O)CCl)[C@@H](C)C[C@H]2[C@@H]3CCC4=CC(=O)C=C[C@]4(C)[C@@]3(F)[C@@H](O)C[C@@]21C,13.3 µM (active),

Compound,Potency,"activity change, negative = cytotoxicity"
C[N+](C)(C)CCOC(=O)CCC(=O)OCC[N+](C)(C)C,inactive,
Brc1c2ccccc2c(Br)c2ccccc12,,2.6% [at 8.52 µM]
CC[N+](C)(CC)CCOC(=O)C(O)(c1ccccc1)C1CCCCC1 (stereo not given),inactive,
C/C(=C(\CCOP(=O)(O)O)SC(=O)c1ccccc1)N(C=O)Cc1cnc(C)nc1N,inactive,
CCCCCCCC#N,inactive,
Cc1cccc(C)c1OCC(=O)N[C@@H](Cc1ccccc1)[C@@H](O)C[C@H](Cc1ccccc1)NC(=O)[C@H](C(C)C)N1CCCNC1=O,16.8 µM (active),
OC(C#CCN1CCCC1)(c1ccccc1)c1ccccc1,23.7 µM (active),
CCC(C)c1cc(C(C)(C)C)c(O)c(C(C)(C)C)c1 (stereo not given),inactive,
O=S(=O)(Oc1ccc(Cl)cc1)c1ccccc1,inactive,
O=C(O)c1ccc(S(=O)(=O)O)cc1C(=O)O,inactive,
CCOc1ccc(N=Nc2ccc(/C=C/c3ccc(N=Nc4ccc(OCC)cc4)cc3S(=O)(=O)O)c(S(=O)(=O)O)c2)cc1,inactive,
C=C(C)C(=O)OCC,inactive,
O=C(OCCCCCCOC(=O)c1ccccc1)c1ccccc1,61.1 µM (active),
CCc1c(C(=O)NN2CCCCC2)nn(-c2ccc(Cl)cc2Cl)c1-c1ccc(Br)cc1,13.7 µM (active),
CCOC(=O)COC(=O)c1cc(Oc2ccc(C(F)(F)F)cc2Cl)ccc1[N+](=O)[O-],21.7 µM (active),
CO[C@@H]1[C@H](OC(=O)/C=C/C=C/C=C/C=C/C(=O)O)CC[C@]2(CO2)[C@H]1[C@@]1(C)O[C@@H]1CC=C(C)C,1.9 nM (active) and 12.2 nM (active),
CCCCCCCN,inactive,
O=[N+]([O-])c1cccc(S(=O)(=O)O)c1,inactive,
COC(C)OC,inactive,
CCCCCCCCO[C@@H]1O[C@H](CO)[C@@H](O)[C@H](O)[C@H]1O,inactive,
